# In PMC4552634, “A New Set of Chemical Starting Points with Plasmodium falciparum Transmission-Blocking Potential for Antimalarial Drug Discovery” (PLoS ONE, 2015):
# Out of some 13,000 compounds screened, about 3,200 (25%) showed an effect of 50% or more. This is one part of the list.
# Test system: P. falciparum stage V gametocytes
# Parameters: BacTiter-Glo ATP luminescence viability of purified stage V gametocytes in 384-well plates, per cent inhibition versus DMSO
# Details: 48 h, 5 µM; inhibitor
row,SMILES,% Inhibition [%]
1,Cc1cc(NN=Cc2ccccn2)c2cc(F)ccc2n1 [TCMDC-142020],16.37
2,O=C(Nc1cc(C(F)(F)F)cc(C(F)(F)F)c1)N1CCC(CCN2CCC(c3c[nH]c4ccccc34)CC2)CC1 [TCMDC-140189],108.5
3,COc1cc(C(=O)NC2CC(C)(C)N(C)C(C)(C)C2)ccc1-c1nc2cc(Cl)c(Cl)cc2[nH]1 [TCMDC-139618],89.66
4,Cc1cccc2nc(-c3ccc(-c4cccc(CNCC5CCCO5)c4)cc3)[nH]c12.O=C(O)C(F)(F)F (centres unmarked) [TCMDC-133098],-5.371
5,COc1cc(Nc2ccnc3cc(-c4ccncc4)ccc23)cc(OC)c1OC [TCMDC-138293],-25.86
6,O=C(Nc1ccc(N2CCN(C(=O)/C=C/c3ccccc3)CC2)c(Cl)c1)c1ccc([N+](=O)[O-])o1 [TCMDC-125229],0.8671
7,COc1ccc(CCCCN2C(=O)C(c3ccccc3)(c3ccccc3)N=C2N)cc1 [TCMDC-136522],-62.46
8,Cc1ccc(NC(=O)c2ccc(CN3CCCN(Cc4cccc(O)c4)CC3)cc2)cc1 [TCMDC-136398],-12.68
9,COc1ccc2cc(-c3nc(-c4c(Cl)cccc4Cl)[nH]c3-c3ccnc(NCCCN4CCN(C)CC4)c3)ccc2c1 [TCMDC-141250],55.44
10,Cc1c(Cl)ccc2sc(N3CCN(C(=O)c4ccc([N+](=O)[O-])o4)CC3)nc12 [TCMDC-125453],88.71
11,O=C(Nc1cccc(-c2cccc(-c3nc4ccccc4[nH]3)c2)c1)c1ccoc1 [TCMDC-136840],9.278
12,CN1CCN(c2ccc(-c3cccc(NC(=O)c4ccc5ccccc5c4)c3)nn2)CC1 [TCMDC-125349],17.67
13,CCOC(=O)c1ccc(-c2cnoc2-c2cc(CC)c(OC)cc2O)o1 [TCMDC-124201],-15.35
14,O=C(/C=C/c1ccc(Cl)c(Cl)c1)NCCCCCN1CCCC(CNC(=O)/C=C/c2ccccc2)C1 (centres unmarked) [TCMDC-139582],30.13
15,Clc1ccc2nc(-c3cccnc3)[nH]c2c1 [TCMDC-142012],6.492
16,CCOC(=O)c1[nH]c(-c2cccnc2)nc1NC(=S)NCc1ccccc1 [TCMDC-138784],-4.964
17,O=C(Nc1cccc(Cl)c1Cl)N1CCc2cc3nccc(N4CCN5CCC[C@H]5C4)c3cc21 [TCMDC-140054],-5.668
18,O=C(/C=C/c1ccc(Cl)c(Cl)c1)NCCCCCN1CCCN(C(=O)Nc2ccc(Cl)c(Cl)c2)CC1 [TCMDC-135759],-47.93
19,CN1CCC(N2CCN(C(=O)c3cccc(-c4cccc(-c5nc6ccccc6[nH]5)c4)c3)CC2)CC1 [TCMDC-132312],7.191
20,Cc1cc(N[C@@H](CC(C)C)C(=O)Nc2ccccc2)nc(NCCc2ccc(F)cc2)n1 [TCMDC-134797],10.71
21,COC(=O)c1ccc2nc(-c3ccc(/C=C/C(=O)NC4CCN(Cc5ccccc5)CC4)cc3)[nH]c2c1 [TCMDC-140446],84.95
22,CCN(CC)CCCC(C)Nc1ccnc2[nH]c3ccccc3c12 (centres unmarked) [TCMDC-131826],12.54
23,Cc1ccc(Nc2ccnc(Nc3ccc4c(c3)CS(=O)(=O)C4)n2)cc1O [TCMDC-138484],-40.59
24,Oc1ccc(CN2CCC(NCc3cccc4ccccc34)CC2)cc1 [TCMDC-141654],18.51

row,SMILES,% Inhibition [%]
1,COc1ccc(Br)cc1/C=C/C(=O)Nc1ccc(C2CCCN(C)C2)cc1 (stereo not drawn) [TCMDC-133712],9.818
2,O=C(/C=C/c1ccc(Cl)c(Cl)c1)NCCCCCN1CCC(NC(=S)Nc2ccc(Cl)c(Cl)c2)CC1 [TCMDC-135903],-7.54
3,Cc1[nH]c(C)c(-c2ccc(OCCCCSc3ccncc3)cc2)c(=O)c1Br [TCMDC-135256],73.89
4,COc1ccc2ncc(F)c(NC(=O)C3CCC(NCc4cc5c(F)cccc5[nH]4)CC3)c2n1 (centres unmarked) [TCMDC-136354],-14.12
5,CC1(C)N=C(N)N=C(N)N1OCc1ccc2ccccc2c1 [TCMDC-125513],17.08
6,CCOc1cccc(C(=O)Nc2ccc(-c3nc4ccccc4[nH]3)cc2)c1 [TCMDC-123752],24.98
7,O=C(/C=C/c1ccc(Cl)c(Cl)c1)N1CCC(CN2CCC(c3c(Br)[nH]c4ccccc34)CC2)CC1 [TCMDC-140652],-44.15
8,CCC1(CC)N=C(N)N=C(N)C1c1ccc(Cl)c(Cl)c1 (stereo not drawn) [TCMDC-137597],8.83
9,CC(CN1CCN(C)CC1)C(=O)Nc1cccc(-c2ccc(-c3nc4ccccc4[nH]3)cc2)c1 (centres unmarked) [TCMDC-137147],83.04
10,CN(C)CC(=O)Nc1ccc(Nc2nccc(NCC(O)c3ccccc3)n2)cc1 (centres unmarked) [TCMDC-136466],-80.24
11,N=c1sc2ccccc2n1CC(O)c1ccc(Cl)c(Cl)c1 (stereo not drawn) [TCMDC-124031],27.67
12,COc1ccc(OC)c(-c2cccc(-c3cccc(NC(=O)c4ccc([N+](=O)[O-])o4)c3)n2)c1 [TCMDC-124799],113.4
13,CCOc1ccc(CCCON2C(N)=NC(N)=NC2(C)C)cc1 [TCMDC-131754],18.76
14,Nc1c2ccccc2nc2cc(C(F)(F)F)ccc12 [TCMDC-142006],51.79
15,O=C(Nc1ccc(-c2nc3ccccc3[nH]2)cc1)c1ccc(Cl)c([N+](=O)[O-])c1 [TCMDC-125730],2.294
16,O=C(/C=C/c1ccc(Cl)c(Cl)c1)NCCCCCN1CCN(C(=O)Nc2ccc(C(F)(F)F)cc2)CC1 [TCMDC-135734],-55.55
17,CCOC(=O)C(=CNc1ccc(Cc2cnc(N)nc2N)cc1CC)C(=O)OCC [TCMDC-137346],53.58
18,Cc1nc(NC2=NCN(CCCN3CCOCC3)CN2)nc2c(C)cccc12 [TCMDC-125086],47.98
19,O=C(/C=C/c1c(Cl)cccc1Cl)NC1CCC(CN2CCC(c3c[nH]c4ccncc34)CC2)CC1 (centres unmarked) [TCMDC-140220],108.5
20,Cc1cnc2cc3c(cc2c1N1CCN(C)CC1)NCC3 [TCMDC-140363],-97.35
21,CN1CCCc2ccc(NC(=O)c3cc(-c4ccc(Cl)cc4)cs3)cc2C1 [TCMDC-133946],39.01
22,CC(C)(CNCc1cccc(Oc2cccc(C(F)(F)F)c2)c1)c1nc(-c2ccc(Cl)c(O)c2)c(-c2ccnc(N)n2)[nH]1 [TCMDC-141166],55.63
23,CCN(CC)CCCN(CCCN(CC)CC)c1cc(C)nc(Nc2ccc(Br)cc2)n1 [TCMDC-138007],66.18
